Experimental data as given in PubChem BioAssay (NCI).
This is part of a sample that, as a whole, favours compounds with a hit. Of some 79,000 tested, about 15% had one in any assay. Calls of active or inactive are those of the source. Rule as the data show it: active = growth inhibition above about 70%; inactive = the rest.

Legend:
[1] = NCI Yeast Anticancer Drug Screen. Data for the rad50 strain (AID 155);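 also: 0% = growth of vehicle-only cultures of the same strain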; details: S. cerevisiae rad50 strain growth inhibition, hits give high values
How it was run: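 Cells are treated with compound, grown, and their growth is then scored against vehicle-only cultures of the same repair-deficient yeast strain.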

[2] = NCI Yeast Anticancer Drug Screen. Data for the mec2-1 strain (AID 157); details: S. cerevisiae mec2-1 strain, hits give high values
How it was run: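 mec2-1 yeast strain, carrying an alteration in DNA damage repair or cell cycle control, was exposed to compounds; growth inhibition was measured relative to vehicle-treated controls.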

[3] = NCI Yeast Anticancer Drug Screen. Data for the sgs1 mgt1 strain (AID 161);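 also: 0% = growth of cultures given vehicle only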; details: S. cerevisiae sgs1 mgt1 strain, hits give high values
How it was run: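 Yeast cells carrying a defined DNA-repair defect were exposed to test compounds. Growth inhibition was measured relative to vehicle-treated controls.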

[4] = NCI Yeast Anticancer Drug Screen. Data for the cln2 rad14 strain (AID 165);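 also: 0% = growth equal to vehicle treated cultures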; details: S. cerevisiae cln2 rad14 strain, hits give high values
How it was run: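 Yeast carrying cln2 and rad14 alterations (cell cycle control and DNA damage repair) were exposed to compounds. Growth inhibition was measured against vehicle-treated controls.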

[5] = NCI Yeast Anticancer Drug Screen. Data for the bub3 strain (AID 167); details: S. cerevisiae bub3 mutant strain, hits give high values
How it was run: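 Part of a panel of yeast mutants defective in DNA damage repair or cell cycle regulation. Each strain is grown with compound, and inhibition is calculated relative to solvent-treated cultures.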

[6] = NCI Yeast Anticancer Drug Screen. Data for the mlh1 rad18 strain (AID 175); details: S. cerevisiae mlh1 rad18 strain growth inhibition, hits give high values
How it was run: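 Growth inhibition of the yeast strain was measured after compound exposure and expressed relative to vehicle-treated controls. The strain carries defined defects in DNA damage repair.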

[7] = at 5.0 µM (retest, dose inferred, filed as 0.5)
[8] = at 50.0 µM (retest, dose inferred, filed as 5.0)

Measured: growth inhibition

c1ccc(Oc2ccc(Nc3c4ccccc4nc4ccccc34)cc2)cc1
inactive: [1]; [8] 57% | [1]; at 50.0 µM 45.9% | [2]; [7] 4% | [2]; at 50.0 µM 30% | [3]; [7] 17% | [4]; [7] 3% | [4]; [8] 62% | [4]; at 50.0 µM 31.9% | [5]; [7] -4% | [5]; at 50.0 µM 28.6% | [6]; [7] 13% | [6]; at 50.0 µM 27.1%
active: [1]; [7] 85% | [2]; [8] 70% | [3]; [8] 84% | [3]; at 50.0 µM 76.2% | [5]; [8] 81% | [6]; [8] 91%

Cn1c(=O)c2c(ncn2-c2ccncc2)n(C)c1=O
active: [4]; at 50.0 µM 73.8%
inactive: [1]; [7] -5% | [1]; [8] 0% | [1]; at 50.0 µM 11.4% | [2]; [7] -4% | [2]; [8] -5% | [2]; at 50.0 µM -3.9% | [3]; [7] -3% | [3]; [8] -7% | [3]; at 50.0 µM 15.9% | [4]; [7] -3% | [4]; [8] 31% | [5]; [7] -9% | [5]; [8] -8% | [5]; at 50.0 µM -5.35% | [6]; [7] -5% | [6]; [8] -2% | [6]; at 50.0 µM 4.8%

COc1ccc(C2=C(Cl)C(=O)N(c3ccccc3Cl)C(=O)C2(Cl)Cl)cc1
active: [1]; [8] 96% | [1]; at 50.0 µM 92.7% | [2]; [8] 95% | [2]; at 50.0 µM 98.7% | [3]; [8] 97% | [3]; at 50.0 µM 97.5% | [4]; [8] 96% | [4]; at 50.0 µM 71.5% | [5]; [8] 97% | [5]; at 50.0 µM 97.1% | [6]; [8] 80% | [6]; at 50.0 µM 97.4%
inactive: [1]; [7] 19% | [2]; [7] -1% | [3]; [7] 17% | [4]; [7] -5% | [5]; [7] 0% | [6]; [7] 17%
